Results on 22 molecules are retold here after PubChem BioAssay (Tox21).

Assay [1] is described as follows: qHTS assay to identify small molecule agonists of the RXR signaling pathway - cell viability counter screen (AID 1159529). Further: series mostly up to about 77 µM; nearly all actives have a fitted effect of over 50% in size. The method, boiled down: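 CellTiter-Glo luminescence gave viability in the wells also read for beta-lactamase. Cells (RXR-alpha-UAS-bla HEK 293T, 2% charcoal-stripped FBS medium) had 5 hr plating, then 16 hr compound exposure at 37 C; tetraoctyl ammonium bromide served as positive control.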

Assay [2] can be described thus: qHTS assay to identify small molecule antagonists of the retinoid acid receptor (RAR) signaling pathway - cell viability counter screen (AID 1159551). Further: nearly all actives have a fitted effect of over 35% in size. The method, boiled down: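 C3RL4 cells were seeded overnight at 37 C, then treated with compounds plus 1 uM (final) retinol for 6 h at 37 C. Viability was read as ATP by CellTiter-Glo luminescence after 30 min at room temperature.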
In general terms: In qHTS, concentration-response curves come from the screen itself.

Assay [3] can be described thus: qHTS assay to identify small molecule antagonists of the retinoic acid receptor (RAR) signaling pathway (AID 1159552; further: nearly all actives have a fitted effect of over 50% in size). The gist of the method:
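Luminescent RARE reporter read-out in C3RL4 cells: 6 hr co-treatment at 37 C of test compounds with retinol at 1 uM final. Cells plated overnight beforehand; luciferase reagent incubated 30 min at room temperature before reading.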

Assay [4] can be described thus: qHTS assay to identify small molecule agonists of the retinoic acid receptor (RAR) signaling pathway (AID 1159553). Further: potency means the concentration at half of the fitted maximal effect. The gist of the method: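 C3RL4 cells carrying a RARE luciferase reporter were plated overnight at 37 C, then exposed to compounds in DMSO for 6 hr at 37 C and 5% CO2. Luminescence was read 30 min after luciferase reagent addition at room temperature.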

Assay [5] in a line: qHTS assay to identify small molecule antagonists of the estrogen related receptor (ERR) signaling pathway from Tox21 library - cell viability counter screen (AID 1224834). Further: nearly all actives have a fitted effect of over 30% in size. Further: potency means the concentration at half of the fitted maximal effect. The method, boiled down: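 ERR reporter cells were plated 6 h before compound addition, then exposed to test compounds in DMSO for 17.5 h at 37 C. Viability was read as CellTiter-Fluor fluorescence after a 30-minute incubation at 37 C.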

Assay [6] deals with Luciferin 4-monooxygenase (Photinus pyralis) (UniProt P08659). The assay is described as follows: qHTS assay to identify small molecule inhibitors of firefly luciferase (AID 1224835). Further: series mostly up to about 120 µM; nearly all actives have a fitted effect of over 25% in size. The gist of the method: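 Inhibition of purified Photinus luciferase is measured by luminescence. Substrate levels (D-luciferin, ATP) sit at their KM values. Each compound is tested in a concentration series.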

The nature of assay [7]: qHTS assay to identify small molecule antagonists of the estrogen related receptor signaling pathway with the pleiotropic PPARgamma coactivator (PGC) from Tox21 10K library - cell viability counter screen (AID 1224840; active means well fitted cell-killing curve with a large enough effect in the repeat runs, not every such curve was filed as active; further: nearly all actives have a fitted effect of over 40% in size). The method, boiled down: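 PGC/ERR cells were seeded at 2,000 cells/well and left 6 hours at 37 C/5% CO2 before pin-tool addition of compounds in DMSO. After 17.5 hours at 37 C, CellTiter-Fluor was added and fluorescence read 30 minutes later.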

Assay [8] is described as follows: qHTS assay to identify small molecule antagonists of the estrogen related receptor signaling pathway with the pleiotropic PPARgamma coactivator (PGC) from Tox21 10K library (AID 1224841; call rule not given here; further: actives are mostly falling curves and most rising ones were filed inactive; nearly all actives have a fitted effect of over 50% in size; further: potency means the concentration at half of the fitted maximal effect; on activity, negative = inhibition: series mostly up to about 92 µM). The gist of the method: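 PGC/ERR reporter cells were seeded at 2,000 cells/well and held 6 hours at 37 C/5% CO2 before pin-tool addition of compounds in DMSO. After 18 hours at 37 C, One-Glo was added and luminescence read after 30 minutes at room temperature.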

The nature of assay [9]: qHTS assay to identify small molecule agonists of the estrogen related receptor signaling pathway with the pleiotropic PPARgamma coactivator (PGC) from Tox21 10K library (AID 1224842). Further: nearly all actives have a fitted effect of over 15% in size. The method, boiled down: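 Luminescence from One-Glo (30 min, room temperature) measured after PGC/ERR cells had 18 h at 37 C with pinned compound (23 nL in DMSO). Cells had been seeded at 2,000 per well and pre-incubated 6 h.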

In assay [10] the target is Thyrotropin receptor (Homo sapiens) (UniProt P16473). The assay is described as follows: qHTS assay to identify small molecule agonists of the thyroid stimulating hormone receptor (TSHR) signaling pathway (AID 1224843; calls by dose curve; further: nearly all actives have a fitted effect of over 45% in size). The method, boiled down: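 HEK293 cells stably bearing the thyrotropin receptor were plated at 800 cells/well and challenged with compound (30 min, RT). Accumulated cAMP was quantified via cAMP-d2 competing for cryptate-tagged antibody.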

The nature of assay [11]: qHTS assay to identify small molecule agonists of the constitutive androstane receptor (CAR) signaling pathway - cell viability counter screen (AID 1224836). Further: series mostly up to about 92 µM; nearly all actives have a fitted effect of over 45% in size. The gist of the method:
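Cell viability multiplexed with the CAR agonist screen: CellTiter-Fluor fluorescence after 23 hr at 37 C. HepG2-CYP2B6-hCAR cells got compounds at 15 concentrations with PK11195 at 0.75 uM final.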

The nature of assay [12]: qHTS assay to identify small molecule antagonists of the constitutive androstane receptor (CAR) signaling pathway - cell viability counter screen (AID 1224837). Further: series mostly up to about 92 µM; nearly all actives have a fitted effect of over 45% in size. The method, boiled down:
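HepG2 cells stably expressing hCAR and a CYP2B6-2.2kb reporter were plated and pre-incubated 4 hr at 37 C/5% CO2, then given compounds at 15 concentrations plus 50 nM CITCO (final). After 23 hr, viability was read by CellTiter-Fluor fluorescence.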

The target of assay [13] is Nuclear receptor subfamily 1 group I member 3 (Homo sapiens) (UniProt Q14994). The assay is described as follows: qHTS assay to identify small molecule antagonists of the constitutive androstane receptor (CAR) signaling pathway (AID 1224838). Further: nearly all actives have a fitted effect of over 40% in size. The gist of the method:
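HepG2 cells stably co-transfected with hCAR and a CYP2B6-2.2kb luciferase reporter were seeded 4 h before compound addition at 15 concentrations. Cells were stimulated with 50 nM CITCO (final) for 24 h at 37 C; luciferase luminescence was then read.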

For assay [14] the target is unchanged. The assay is described as follows: qHTS assay to identify small molecule agonists of the constitutive androstane receptor (CAR) signaling pathway (AID 1224839). Further: nearly all actives have a fitted effect of over 15% in size. Further: potency means the concentration at half of the fitted maximal effect.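 On activation: HepG2 cells stably carrying human CAR and a CYP2B6 luciferase reporter; series mostly up to about 92 µM.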 The gist of the method:
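Luminescent ONE-Glo read-out after 24 hr, 37 C exposure of double-stable HepG2-CYP2B6-hCAR reporter cells to a 15-point compound series, in the presence of 0.75 uM PK11195 (final).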

Records with an inconclusive call do not appear. A number with no mark means an inactive call. The source made the active and inactive calls. Unless noted, the call rests on the fitted dose curve; in most records, active means well fitted curve in the direction sought with a large enough effect in the repeat runs; inconclusive means weak or mixed curves; inactive means no such curve, though single readings can be large; an effect the other way counts as inactive or inconclusive.
On the % scale 0 is the no-effect control and ±100 the full control effect.

Sequence of Thyrotropin receptor (Homo sapiens) (P16473 whole entry, looked up): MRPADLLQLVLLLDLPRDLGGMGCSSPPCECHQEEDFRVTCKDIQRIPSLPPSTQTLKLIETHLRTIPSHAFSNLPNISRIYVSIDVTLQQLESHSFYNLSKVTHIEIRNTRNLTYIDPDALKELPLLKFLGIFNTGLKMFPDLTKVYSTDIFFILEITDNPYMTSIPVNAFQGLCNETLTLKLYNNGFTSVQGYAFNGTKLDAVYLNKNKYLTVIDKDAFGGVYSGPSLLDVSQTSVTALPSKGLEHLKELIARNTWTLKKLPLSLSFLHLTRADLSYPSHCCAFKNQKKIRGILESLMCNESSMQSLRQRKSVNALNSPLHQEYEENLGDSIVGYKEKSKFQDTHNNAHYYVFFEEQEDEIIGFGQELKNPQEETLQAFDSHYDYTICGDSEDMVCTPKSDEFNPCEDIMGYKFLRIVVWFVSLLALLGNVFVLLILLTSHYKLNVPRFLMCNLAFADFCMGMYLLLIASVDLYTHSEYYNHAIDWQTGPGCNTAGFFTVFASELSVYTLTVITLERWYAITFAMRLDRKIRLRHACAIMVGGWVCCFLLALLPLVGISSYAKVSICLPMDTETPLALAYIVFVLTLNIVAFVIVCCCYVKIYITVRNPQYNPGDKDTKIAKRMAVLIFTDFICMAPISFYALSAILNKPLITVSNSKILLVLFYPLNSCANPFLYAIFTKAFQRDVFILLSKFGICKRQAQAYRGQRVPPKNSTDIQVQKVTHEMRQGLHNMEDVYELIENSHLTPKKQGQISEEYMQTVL
Sequence of Nuclear receptor subfamily 1 group I member 3 (Homo sapiens) (Q14994 whole entry, looked up): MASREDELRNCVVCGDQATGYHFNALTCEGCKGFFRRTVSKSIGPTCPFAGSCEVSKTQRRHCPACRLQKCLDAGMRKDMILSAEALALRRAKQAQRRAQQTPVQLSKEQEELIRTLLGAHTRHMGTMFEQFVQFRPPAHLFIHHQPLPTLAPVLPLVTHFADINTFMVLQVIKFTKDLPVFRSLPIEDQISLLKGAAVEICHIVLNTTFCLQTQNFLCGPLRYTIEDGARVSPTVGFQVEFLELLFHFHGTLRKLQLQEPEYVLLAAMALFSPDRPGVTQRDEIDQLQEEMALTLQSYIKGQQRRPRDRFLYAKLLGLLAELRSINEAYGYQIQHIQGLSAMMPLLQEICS
Sequence of Luciferin 4-monooxygenase (Photinus pyralis) (P08659 whole entry, looked up): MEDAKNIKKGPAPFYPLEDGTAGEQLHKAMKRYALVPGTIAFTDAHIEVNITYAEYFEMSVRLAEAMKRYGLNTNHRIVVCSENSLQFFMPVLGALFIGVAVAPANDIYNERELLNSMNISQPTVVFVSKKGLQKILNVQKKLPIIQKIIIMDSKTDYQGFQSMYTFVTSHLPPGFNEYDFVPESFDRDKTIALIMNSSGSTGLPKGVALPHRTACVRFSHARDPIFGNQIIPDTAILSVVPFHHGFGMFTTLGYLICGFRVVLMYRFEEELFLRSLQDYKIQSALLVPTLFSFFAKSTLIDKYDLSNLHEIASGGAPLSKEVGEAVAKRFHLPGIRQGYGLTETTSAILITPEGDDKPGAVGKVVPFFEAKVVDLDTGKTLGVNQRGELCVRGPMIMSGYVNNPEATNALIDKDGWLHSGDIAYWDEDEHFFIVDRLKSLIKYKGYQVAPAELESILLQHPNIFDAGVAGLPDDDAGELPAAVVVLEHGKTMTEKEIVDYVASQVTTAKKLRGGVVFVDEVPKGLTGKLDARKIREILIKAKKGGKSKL

For the molecule `CC(COCCO)OCCO` (stereo not given), the Potency result in assay [1], in assay [2], in assay [3], in [4], in assay [5] and in [6] was “inactive” in each case. Besides, the Potency entry in assay [7], in assay [8], in [9] and in [10] was “inactive” throughout.

Consider `OC(C#CCN1CCCC1)(c1ccccc1)c1ccccc1`, for which the Potency result in assay [1], in [2], in assay [3], in [4], in assay [6] and in assay [11] was “inactive” each time. For the same molecule, the Potency result in assay [12], in [7], in assay [8], in assay [9] and in assay [10] was “inactive” in each case.

Take `CN1C[C@H]2c3ccccc3Oc3ccc(Cl)cc3[C@@H]2C1`: the Potency entry in [1], in [2], in [3], in assay [4], in assay [5] and in assay [6] was “inactive” in each case. For the same molecule, the Potency result in [12], in [13], in [7], in [8], in assay [9] and in assay [10] was “inactive” each time.

Regarding `CCCCCCCC/C=C\CCCCCCCC(=O)OCC`, the Potency entry in assay [1], in assay [2], in [3], in assay [4], in assay [5] and in [6] was “inactive” throughout. Moreover, the Potency entry in assay [14], in assay [7], in assay [8], in assay [9] and in assay [10] was “inactive” in each case.

As to `CCOC(=O)C(=O)CCc1ccccc1`, the Potency entry in assay [1], in [2], in assay [3], in assay [4], in assay [5] and in [6] was “inactive” throughout. Also, the Potency entry in assay [12], in assay [13], in [14] and in assay [7] was “inactive” each time.

Regarding `O=[N+]([O-])c1ccc2[nH]ncc2c1`, the Potency result in [1], in [2], in assay [3], in [4], in assay [5] and in assay [6] was “inactive” each time. The Potency entry in [12], in [7] and in [10] was “inactive” throughout.

For the molecule `CCC(C)O` (stereo not given), the Potency result in assay [1], in assay [2], in assay [3], in assay [4], in assay [5] and in assay [11] was “inactive” in each case. The Potency entry in assay [14], in assay [7] and in [10] was “inactive” each time.

With `CCCCC`, the Potency entry in [1], in [2], in [3], in assay [4], in assay [5] and in assay [11] was “inactive” throughout. Further, the Potency entry in [12], in assay [7] and in [10] was “inactive” throughout.

As for `C=C(C)C(=O)OCCOCC`, the Potency result in [1], in [2], in assay [3], in assay [4], in [5] and in [11] was “inactive” throughout. The Potency entry in assay [12], in assay [13] and in assay [7] was “inactive” throughout.

Regarding `O=C(O)C(S)C(S)C(=O)O` (stereo not given), the Potency entry in [1], in assay [2], in assay [3], in assay [4], in assay [5] and in [11] was “inactive” each time. Moreover, the Potency result in [12], in [7] and in assay [10] was “inactive” each time.

For `CCCCCCc1ccc(-c2ccc(C#N)cc2)cc1`, the Potency entry in assay [1], in assay [2], in [3], in assay [4], in assay [5] and in assay [11] was “inactive” throughout. Moreover, the Potency result in assay [12], in assay [13], in assay [7], in assay [8] and in assay [10] was “inactive” throughout.

For the molecule `CN(C)c1ccc(/C=C/c2ccc([N+](=O)[O-])cc2)cc1`, the activity change, negative = cytotoxicity in assay [1] was -5.22% [at 6.97 µM]; in [2], -0.286% [at 8.39 µM]; in [12], 11.7% [at 8.39 µM]. Further, in assay [3], the activity, negative = inhibition was 84.6% [at 8.39 µM]. The Potency in assay [4] was 0.219 µM (active). For the same molecule, the viability change, negative = cytotoxic in assay [5] is 1.01% [at 8.39 µM]; in assay [11], 5.96% [at 8.39 µM]. In addition, the activation in [10] was -1.26% [at 8.39 µM].

With `O=CC1CC=CCC1` (stereo not given), the Potency entry in assay [1], in assay [2], in assay [3], in assay [4], in [6] and in assay [11] was “inactive” each time. Further, the Potency entry in [12], in assay [13], in [14], in assay [7] and in assay [10] was “inactive” throughout.

With `C=C1[C@H]2CC[C@@H]3[C@H]2C(C)(C)CCC[C@]13C`, the Potency result in assay [1], in assay [2], in assay [3], in assay [4], in assay [6] and in [11] was “inactive” each time. In addition, the Potency entry in assay [12] and in assay [7] was “inactive” in each case.

As for `O=S(c1cc(Cl)cc(Cl)c1O)c1cc(Cl)cc(Cl)c1O`, the Potency entry in [1], in assay [2], in assay [3], in assay [4], in [5] and in assay [11] was “inactive” in each case. The Potency result in assay [12], in [13], in assay [14], in assay [7], in [8] and in assay [10] was “inactive” in each case.

On to `O=P(O)(OCc1ccccc1)OCc1ccccc1`, for which the Potency result in assay [1], in [2], in assay [3], in assay [4], in [5] and in assay [7] was “inactive” throughout. Moreover, the Potency result in assay [10] was “inactive”.

As for `CC(C)O.CC(C)O.CCOC(=O)/C=C(\C)O.CCOC(=O)/C=C(\C)O.[Ti]`, the Potency result in [1], in assay [2], in assay [3], in [4], in assay [5] and in assay [11] was “inactive” in each case. In addition, the Potency entry in assay [12], in assay [7] and in assay [10] was “inactive” throughout.

For `COC(C)OC`, the Potency result in [1], in [2], in assay [3], in [4], in assay [5] and in [11] was “inactive” in each case. The Potency result in assay [12], in assay [7], in [8] and in assay [10] was “inactive” throughout.

Turning to `COc1cc2c(cc1OC)C(C(C(=O)N(CCc1ccc(OC)c(OC)c1OC)CCc1ccc(OC)c(OC)c1OC)c1ccccc1)=NCC2` (stereo not given), the Potency entry in assay [1], in assay [2], in assay [3], in [4], in assay [11] and in assay [12] was “inactive” in each case. In addition, the Potency entry in [9] and in assay [10] was “inactive” in each case. Besides, the Potency in assay [5] and in [8] was 23.7 µM (active) each time.

Regarding `O=C1CCC(=O)O1`, the Potency result in [1], in assay [2], in assay [3], in assay [4], in [6] and in assay [11] was “inactive” throughout. Besides, the Potency entry in [13], in assay [14], in assay [7] and in [8] was “inactive” throughout.

Consider `CCCCOC(=O)CCCCCCCC(=O)OCCCC`, for which the Potency entry in assay [1], in assay [2], in assay [3], in [4], in assay [6] and in assay [11] was “inactive” each time. The Potency entry in [12], in [13], in assay [14], in assay [7], in assay [8] and in assay [9] was “inactive” in each case. Besides, the Potency entry in assay [10] is “inactive”.

In the case of `CCOC(=O)Cc1cccc2ccccc12`, the Potency entry in assay [1], in assay [2], in [3], in assay [4], in assay [6] and in assay [11] was “inactive” throughout. For the same molecule, the Potency entry in assay [12], in assay [13], in [7], in assay [8] and in [9] was “inactive” in each case. In addition, in assay [14], the Potency is 30.6 µM (active).
